In the first assay the target is VGLL2. In words: pooled miR-30 sensor sort-seq; sequence = guide strand. The conditions noted are these: shRNA.
Turning to TTAAACATAACTCAGTCTTTGG, the sensor-assay potency score (higher = more potent) is -0.689.
Sequence TACTTCTCTACCACAGTCTTAG gave a sensor-assay potency score (higher = more potent) of -0.503.
Consider TAACAAAATAATTCACATCAGC, for which the sensor-assay potency score (higher = more potent) is -0.803.
The sequence TAATGTTCGTCTCTTCTTCCTC registered a sensor-assay potency score (higher = more potent) of -0.332.
Still for that read-out and setting: then TTCTCTACCACAGTCTTAGATG, with -1.22; and TTGACTTCTCTTTACTTCTCTA, with -0.415; and TATAATCACACTACCTAACAAA, with -1.39.
Still for that read-out and setting: for TAAAATCTGACAGTAGTAGTGC the value was 0.941; for TAAGTGAAGAGGACGCAGCGGG, -0.197.

The target of a further assay is VIPR2. Described as above. The conditions noted are these: shRNA.
In the case of TCTTGTACTGAGACTGGTCGTT, the sensor-assay potency score (higher = more potent) is -0.0864.
Take TTTCGCTTCAGCTCGCACTGCA: the sensor-assay potency score (higher = more potent) is 0.156.
For TTCAGGTGGATGTAATTCCTGG, the sensor-assay potency score (higher = more potent) was -0.512.
TTGCTGAAGACTTTTGGGCAGG returned a sensor-assay potency score (higher = more potent) of -1.06.
On to TCTGGGAACGTCTCTGACCATC, for which the sensor-assay potency score (higher = more potent) is -1.08.
In turn, TTTGCTGTAAAAATTGCTGAAG registered a sensor-assay potency score (higher = more potent) of -0.647.
The same measure, in the same setting: then TTTTGCTTATGTTTCCTGCTTT, with 0.362; and TAAAACGTGATCTTGCTCTCAT, with 1.2; and TAGTGGACGCCGAACAGCGGGA, with -0.939.
In the case of TTCACCAGAATATAAAACGTGA, the sensor-assay potency score (higher = more potent) was -0.447.
Same read-out and setting: for TTGACCAGCACTGAGATGGCTC the value was -0.324; for TTTGAGACCTCAGAAGCTCTGC, 0.397.

The next assay addresses VKORC1. The assay is described as above. The settings on record: shRNA.
In the case of TAGAGCGAGAGCACTAAGCCCG, the sensor-assay potency score (higher = more potent) was -0.598.
Still for that read-out and setting: for TCACGTTGATAGCATAGGTGGT the value was -0.749.
As for TAGAGCACGAAGAACAGGATCC, the sensor-assay potency score (higher = more potent) is -0.705.
On the same count and under the same terms, for TTGGACCTTCCGGAAACTGAGC the value was -1.21.
Still for that read-out and setting: for TTGATTGAGGATGCTGTCCTGT the value was 0.167.
The sequence AACAATGCAGAAATCATAGAGC had a sensor-assay potency score (higher = more potent) of -0.667.
The sequence ATAGGTGGTGATACAAACAATG displayed a sensor-assay potency score (higher = more potent) of -1.33.
Consider TCATAGAGCACGAAGAACAGGA, for which the sensor-assay potency score (higher = more potent) is 0.298.
Regarding TAGGTGGTGATACAAACAATGC, the sensor-assay potency score (higher = more potent) was -1.84.
For the sequence ATAGCATAGGTGGTGATACAAA, the sensor-assay potency score (higher = more potent) was -1.7.
The same measure, in the same setting: then AGCACGAAGAACAGGATCCAGG, with -2.45.
The same measure, in the same setting: for TTGATAGCATAGGTGGTGATAC the value was -0.976.

The target of the next assay is VN1R2. The description is as above. The settings on record: shRNA.
Regarding TAAACGTAGGTGATGAAGGAAA, the sensor-assay potency score (higher = more potent) was -0.975.
In the case of TTATTGGATACAAAGCAGGAGA, the sensor-assay potency score (higher = more potent) was -0.969.
TAGTGCAGCAGTGTTCACTAGC came in with a sensor-assay potency score (higher = more potent) of -0.0087.
On the same count and under the same terms, for TTAGATAGGATAACCAAGGAGT the value was -0.311; for TACAAGACCAAAACGATGGAGC, -0.2.
On to TTTGGTGGGTTTCTCTCCGTGT, for which the sensor-assay potency score (higher = more potent) was -0.0937.
The same measure, in the same setting: then TTTTACTTTCATCTCTGCCCAC, with -0.563.

For the origin of these results see the OligoGym collection.
Note: reference of the scale not given here.
